# Bioassay records as filed in PubChem.
# Only a selection was taken, and hits are over-represented in it overall.
# miR-122 inh = activators of miR-122 sensor in Huh7 cells | Huh7 psiCHECK-miR122 Renilla luciferase sensor, 48 h | activation, % at 12.5 µM | 0.14% of 340,000 active | AID 623901;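 active = mean activation of 30% or more, with every replicate also reaching 30%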;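 note: 0% = median of neutral control wells and 100% = median of positive control wells; higher luciferase signal means stronger suppression of miR-122 activity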
# Numbers without * were called inactive.
SMILES,miR-122 inh
COc1cccc(S(=O)(=O)N(C)C[C@@H]2Oc3ncc(C#Cc4ccccc4)cc3C(=O)N([C@H](C)CO)C[C@@H]2C)c1,2.6
C[C@@H](O)C#Cc1ccc2c(c1)O[C@H](CN(C)C(=O)c1ccncc1)[C@@H](C)CN([C@@H](C)CO)S2(=O)=O,-10.1
C[C@@H]1CN([C@H](C)CO)S(=O)(=O)c2ccc(C#Cc3ccccc3)cc2O[C@H]1CN(C)C(=O)Nc1ccccc1,-0.8
FC(F)(F)c1cnc(N2CCCN(C(=S)Nc3ccccc3)CC2)c(Cl)c1,37.1*
CCC(=O)N(C)C[C@@H]1Oc2cc(C#Cc3cccnc3)ccc2S(=O)(=O)N([C@@H](C)CO)C[C@H]1C,-8.0
CCCC(O)C#Cc1cnc2c(c1)C(=O)N([C@H](C)CO)C[C@H](C)[C@H](CN(C)Cc1ccccc1)O2 (stereo partly drawn),-6.1
COCC(=O)N(C)C[C@H]1Oc2cc(-c3ccccc3)ccc2S(=O)(=O)N([C@H](C)CO)C[C@H]1C,8.1
CO[C@H]1CN(C)C(=O)c2cc(NS(=O)(=O)c3ccccc3)ccc2OC[C@@H](C)N(C)C[C@H]1C,-0.7
CCC(=O)Nc1ccc(C(=O)Nc2cccc(C)n2)cc1,-218.5
Cc1ccc(S(=O)(=O)N(C)C[C@H]2Oc3cc(-c4cccc(F)c4)ccc3S(=O)(=O)N([C@@H](C)CO)C[C@H]2C)cc1,-4.2
CCCNC(=O)N(C)C[C@@H]1Oc2cc(-c3ccccc3)ccc2S(=O)(=O)N([C@H](C)CO)C[C@@H]1C,-6.2
C[C@H](CO)N1C[C@H](C)[C@H](CN(C)Cc2ccc(C(=O)Nc3ccccc3N)cc2)Oc2ccc(NC(=O)Nc3ccc(F)cc3)cc2CC1=O,-267.3
CC(=O)N(C)C[C@H]1Oc2cc(C#C[C@H](C)O)ccc2S(=O)(=O)N([C@H](C)CO)C[C@H]1C,4.4
CCCC(=O)Nc1ccc2c(c1)C(=O)N(C)C[C@@H](OC)[C@H](C)CN(CCC)[C@H](C)CO2,-0.7
CC(C)C#Cc1cnc2c(c1)C(=O)N([C@@H](C)CO)C[C@H](C)[C@H](CN(C)Cc1ccccn1)O2,3.3
COCC#Cc1ccc2c(c1)O[C@@H](CN(C)C(=O)C1CCCCC1)[C@H](C)CN([C@@H](C)CO)S2(=O)=O,-10.1
COc1cccc(NC(=O)N(C)C[C@H]2Oc3ncc(C#Cc4ccccc4)cc3C(=O)N([C@H](C)CO)C[C@@H]2C)c1,5.1
C/C=C/c1ccc2c(c1)O[C@@H](CN(C)C(=O)Cc1ccccn1)[C@@H](C)CN([C@@H](C)CO)S2(=O)=O,0.2
COc1cccc(C#Cc2ccc3c(c2)O[C@@H](CN(C)C(=O)CN2CCOCC2)[C@@H](C)CN([C@H](C)CO)S3(=O)=O)c1,5.2
C[C@@H]1CN([C@H](C)CO)S(=O)(=O)c2ccc(C#Cc3ccncc3)cc2O[C@H]1CN(C)C(=O)C1CCCCC1,-32.5
CC(C)C#Cc1ccc2c(c1)O[C@H](CN(C)C(=O)CN(C)C)[C@@H](C)CN([C@H](C)CO)S2(=O)=O,-6.8
CCCNC(=O)NC[C@@H]1[C@@H](c2ccc(C3=CCCCC3)cc2)[C@H](CO)N1C(C)=O,-114.3
COc1ccc(-c2ccc3c(c2)O[C@@H](CN(C)C(=O)c2ccccc2F)[C@H](C)CN([C@H](C)CO)S3(=O)=O)cc1,-11.2
C[C@H](CO)N1C[C@H](C)[C@H](CN(C)Cc2ccc(F)cc2)Oc2cc(C#Cc3ccccn3)ccc2S1(=O)=O,12.5
C[C@@H]1CN([C@H](C)CO)C(=O)c2cc(/C=C/c3ccccc3)cnc2O[C@H]1CN(C)C(=O)Nc1ccccc1F,3.2
SMILES,miR-122 inh
Cc1noc(C)c1NC(=O)N(C)C[C@@H]1Oc2cc(C#CCC(C)C)ccc2S(=O)(=O)N([C@@H](C)CO)C[C@@H]1C,4.1
Cc1cc2[nH]c3c4ccccc4nc(C)c3c2cc1C,72.2*
COc1ccccc1S(=O)(=O)N(C)C[C@H]1Oc2cc(/C=C/c3ccccc3)ccc2S(=O)(=O)N([C@H](C)CO)C[C@H]1C,-42.6
CCC(=O)Nc1ccc2c(c1)OC[C@H](C)N(C(=O)c1ccncc1)C[C@@H](C)[C@H](OC)CN(C)C2=O,-6.9
C[C@@H]1CN([C@H](C)CO)C(=O)c2cc(/C=C/c3ccccc3)cnc2O[C@H]1CN(C)C(=O)c1cccc(F)c1,-14.5
C[C@H](CO)N1C[C@H](C)[C@@H](CN(C)Cc2ccccc2)Oc2cc(-c3cncnc3)ccc2S1(=O)=O,-1.5
Cc1ccc(S(=O)(=O)N(C)C[C@@H]2Oc3cc(-c4cccc(F)c4)ccc3S(=O)(=O)N([C@@H](C)CO)C[C@@H]2C)cc1,7.7
CCC(=O)N(C)C[C@H]1Oc2cc(C#Cc3cccnc3)ccc2S(=O)(=O)N([C@@H](C)CO)C[C@H]1C,-15.6
Cc1cc(CN(C)C(=O)c2cc(COc3ccc4ncccc4c3)on2)on1,35.1*
Cc1ccc(C(=O)OCn2ncc(Cl)c(Cl)c2=O)cc1,74.4*
C[C@H]1CN([C@@H](C)CO)C(=O)c2cccc(NC(=O)C3CCCCC3)c2O[C@@H]1CN(C)Cc1ccc(C(=O)Nc2ccccc2N)cc1,-13.3
COc1ccc(C#Cc2ccc3c(c2)O[C@H](CN(C)C(=O)CN2CCOCC2)[C@H](C)CN([C@H](C)CO)S3(=O)=O)cc1,50.0*
C[C@H](CO)N1C[C@H](C)[C@@H](CN(C)CC2CCOCC2)Oc2cc(Br)ccc2S1(=O)=O,0.8
C/C=C/c1ccc2c(c1)O[C@H](CN(C)C(=O)c1cccnc1)[C@@H](C)CN([C@H](C)CO)S2(=O)=O,-4.9
CCC(=O)N(C)C[C@@H]1Oc2cc(-c3cccc(C#N)c3)ccc2S(=O)(=O)N([C@H](C)CO)C[C@H]1C,4.3
COCC#Cc1cnc2c(c1)C(=O)N([C@H](C)CO)C[C@@H](C)[C@H](CN(C)C(=O)Cc1ccccc1)O2,-9.9
CCOc1ccc2nc(NS(=O)(=O)c3cccs3)sc2c1,33.9*
COc1ccc(S(=O)(=O)Nc2cc(Cl)ccc2OC)cc1,-137.5
C[C@H](O)C#Cc1cnc2c(c1)C(=O)N([C@@H](C)CO)C[C@@H](C)[C@@H](CN(C)Cc1cncnc1)O2,1.2
CCC(=O)N1[C@H](CN(C(C)C)S(C)(=O)=O)[C@@H](c2ccccc2)[C@@H]1CO,91.7*
COCC#Cc1cnc2c(c1)C(=O)N([C@@H](C)CO)C[C@@H](C)[C@H](CN(C)C(=O)Nc1ccc(OC)cc1)O2,1.6
C[C@@H]1CN([C@H](C)CO)S(=O)(=O)c2ccc(C#CC3CCCC3)cc2O[C@@H]1CN(C)CC1CC1,-6.2
COc1ccc(NS(=O)(=O)c2ccc(N3CCOCC3)c(NC(=O)c3cccc(F)c3)c2)cc1,-189.8
CCS(=O)(=O)Nc1ccc2c(c1)C(=O)N(C)C[C@@H](OC)[C@H](C)CN[C@@H](C)CO2,-1.0
CNC(=O)C[C@@H]1CC[C@H]2[C@@H](COc3ccc(NC(=O)NC(C)C)cc3C(=O)N2C)O1,70.0*
Cc1ccc(-c2ccc3c(c2)O[C@H](CN(C)Cc2ccc(F)cc2)[C@@H](C)CN([C@H](C)CO)S3(=O)=O)cc1,-98.2
C[C@H](CO)N1C[C@H](C)[C@H](CN(C)C(=O)C2CC2)Oc2ncc(-c3cccnc3)cc2C1=O,-8.7
C[C@H]1CN([C@@H](C)CO)C(=O)c2cccc(NC(=O)C3CCCCC3)c2O[C@@H]1CN(C)Cc1ccc(C(F)(F)F)cc1,-94.2
